Bioassay records deposited in PubChem BioAssay by several laboratories.
In the library only some 4.3% were active in any assay of this set; here they are far more common.
MLL AF4-AF9 inh – MLL-AF4/AF9 protein interaction inhibition. P42568. AlphaScreen, biotin-AF4 peptide binding to FLAG-AF9. inhibition, % at 10 µM. actives 0.47% (n = 350,000). AID 651704;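 active = every replicate reaching a set inhibition limit, whatever the replicate mean, cut at about 25% in these data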
Target sequence (P42568 whole entry, looked up): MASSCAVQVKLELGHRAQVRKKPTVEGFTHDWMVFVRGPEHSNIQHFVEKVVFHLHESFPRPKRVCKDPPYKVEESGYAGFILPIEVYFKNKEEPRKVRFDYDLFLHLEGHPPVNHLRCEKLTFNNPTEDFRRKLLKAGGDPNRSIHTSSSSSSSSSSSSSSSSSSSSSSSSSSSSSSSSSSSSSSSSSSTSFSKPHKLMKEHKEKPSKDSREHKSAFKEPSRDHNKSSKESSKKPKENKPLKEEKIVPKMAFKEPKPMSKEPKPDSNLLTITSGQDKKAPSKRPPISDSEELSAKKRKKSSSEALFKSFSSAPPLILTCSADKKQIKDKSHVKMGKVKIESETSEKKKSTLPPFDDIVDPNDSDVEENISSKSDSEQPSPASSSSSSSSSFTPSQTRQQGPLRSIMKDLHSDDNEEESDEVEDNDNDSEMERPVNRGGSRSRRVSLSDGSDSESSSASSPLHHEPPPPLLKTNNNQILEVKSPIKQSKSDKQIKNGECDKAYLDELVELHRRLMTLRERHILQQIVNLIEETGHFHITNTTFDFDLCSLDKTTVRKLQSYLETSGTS
FGF22 binding – FGF22 (human) thermal shift binding; activity (Tm shift, normalised), % at 9.99 µM; actives 1.5% (n = 340,000); recombinant FGF22 thermal shift, SYPRO orange fluorescence; percent of sucrose octasulfate shift, DMSO zero; AID 651658;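 active = mean Tm shift, scaled 0 neutral to 100 positive control, at about 1.3% or above, every replicate too, limit read from the data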
MITF TRPM1 HTS – activators of MITF-driven TRPM1 promoter activity in SK-MEL-5 cells; SK-MEL-5 TRPM1-promoter luciferase, 24 h; % of positive control, neutral wells = 0; activation, % at 12.5 µM; actives 0.75% (n = 300,000);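 active = mean activation of at least 80% with every replicate also reaching 80%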
SMARCA2 act – increases SMARCA2 function in MMTV reporter cells; MG213 cells, MMTV-luciferase reporter, dexamethasone, overnight; activation, % at 9.1 µM; actives 1% (n = 370,000); in the data active = activation above about 7.8%
esBAF inh – blocks esBAF chromatin remodeling in mouse ES cells; Bmi1-luciferase knock-in reporter, 24 h; 100% = twice the neutral-well signal; reporter increase, % at 12.5 µM; actives 2% (n = 350,000); AID 602393; in the data active = activation above about 40%;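 note: a rise in the Bmi1 reporter signal indicates esBAF inhibition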
Wnt act – activates Wnt/beta-catenin signaling in a reporter cell assay; activator, plate reader; actives 1.2% (n = 300,000); activation, % at 9.35 µM; in the data active = activation above about 30%, passing the limit was not always enough
Numbers stand for hits.

Results for Cc1cc(/C=C(\C#N)C(=O)NCc2cccs2)c(C)n1-c1ccccc1F ?
MITF TRPM1 HTS: inactive; SMARCA2 act: inactive; esBAF inh: inactive; Wnt act: 51.7

How did COc1nc(C)ccc1-c1noc(-c2cccs2)n1 do in these assays?
MLL AF4-AF9 inh: inactive; FGF22 binding: inactive; SMARCA2 act: inactive; Wnt act: inactive

What do the screens show for `CC(=O)N1[C@@H]2c3ccc(-c4ccccc4)c(=O)n3C[C@@H]2[C@@H](CO)[C@@H]1C(=O)NCc1ccccc1Cl`?
MLL AF4-AF9 inh: inactive; FGF22 binding: inactive; esBAF inh: inactive

What do the screens show for `COc1cccc2c1OC1(CCN(C(C)C)CC1)N1N=C(c3cccnc3)CC21` (stereo unspecified)?
MLL AF4-AF9 inh: inactive; FGF22 binding: inactive; SMARCA2 act: inactive; Wnt act: 34

How did O=C(NCC1CC1)[C@@H]1N[C@@H]2c3ccc(-c4ccccc4F)c(=O)n3C[C@@H]2[C@H]1CO do in these assays?
MLL AF4-AF9 inh: inactive; FGF22 binding: inactive; esBAF inh: inactive

How did CCc1cc2c(SC(C)C(=O)NC3CCCC3)ncnc2s1 (stereo unspecified) do in these assays?
MLL AF4-AF9 inh: inactive; FGF22 binding: inactive; MITF TRPM1 HTS: inactive; SMARCA2 act: inactive; esBAF inh: inactive; Wnt act: inactive

Results for CCCNC(=O)[C@H]1[C@H](CO)[C@H]2Cn3c(ccc(C4=CCCCC4)c3=O)[C@@H]1N2CCC ?
MLL AF4-AF9 inh: inactive; FGF22 binding: inactive; esBAF inh: inactive

What do the screens show for `O=C(Nc1ccccc1)c1cc([N+](=O)[O-])ccc1N1CCCCC1`?
MLL AF4-AF9 inh: inactive; FGF22 binding: inactive; MITF TRPM1 HTS: inactive; SMARCA2 act: inactive; esBAF inh: inactive; Wnt act: inactive

What do the screens show for `C#CCOCCOCCOCCNc1nc(N2CCN(C(=O)CCCCCCCCCCNC(=O)[C@H](CCCCN)n3cc(CCO)nn3)CC2)nc(N2CCN(C(=O)CCCCCCCCCCNC(=O)[C@H](CCCCN)n3cc(CCCC(=O)O)nn3)CC2)n1`?
MLL AF4-AF9 inh: 55; FGF22 binding: inactive; MITF TRPM1 HTS: inactive; SMARCA2 act: inactive; esBAF inh: inactive; Wnt act: inactive

How did OCC(CCc1c[nH]c2ccccc12)c1c[nH]c2ccccc12 (stereo unspecified) do in these assays?
MLL AF4-AF9 inh: 41; FGF22 binding: inactive; SMARCA2 act: inactive

What do the screens show for `COC(=O)CNc1c(-c2ccccn2)nc2ccc(Br)cn12`?
SMARCA2 act: inactive; esBAF inh: inactive; Wnt act: 40

How did O=C1N(Cc2ccccc2)c2ccccc2C12CCCc1oc(CCc3ccccc3)nc12 (stereo unspecified) do in these assays?
SMARCA2 act: inactive

How did COC(=O)c1cc(-c2ccccc2OC)c(=O)n2c1CCC2 do in these assays?
SMARCA2 act: inactive

How did CCC(=O)N1C[C@@H](C)[C@H](OC)CN(C)C(=O)c2cc(NS(C)(=O)=O)ccc2OC[C@H]1C do in these assays?
MLL AF4-AF9 inh: inactive; FGF22 binding: inactive; esBAF inh: inactive

How did NC(=O)c1ccsc1NC(=O)CSc1ccccc1F do in these assays?
MLL AF4-AF9 inh: inactive; MITF TRPM1 HTS: inactive; SMARCA2 act: inactive; esBAF inh: 74.6; Wnt act: inactive

How did CCCCc1nc2cc(C(=O)NC(C)c3cnn(C)c3)ccc2o1 (stereo unspecified) do in these assays?
MLL AF4-AF9 inh: inactive; FGF22 binding: inactive; MITF TRPM1 HTS: inactive; SMARCA2 act: inactive; esBAF inh: 61; Wnt act: inactive

How did CS(=O)(=O)Nc1ccc(-c2cn3cccnc3n2)cc1 do in these assays?
MLL AF4-AF9 inh: inactive; FGF22 binding: inactive; MITF TRPM1 HTS: inactive; SMARCA2 act: inactive; esBAF inh: inactive; Wnt act: inactive

How did CC(=O)Nc1cccc(NC(=S)Nc2ccc(F)cc2F)c1 do in these assays?
MLL AF4-AF9 inh: inactive; FGF22 binding: 43; MITF TRPM1 HTS: inactive; SMARCA2 act: inactive; esBAF inh: inactive; Wnt act: inactive

Results for O=C(NCCc1ccccc1)c1cccc([N+](=O)[O-])c1 ?
MLL AF4-AF9 inh: inactive; FGF22 binding: inactive; MITF TRPM1 HTS: 94; SMARCA2 act: inactive; esBAF inh: 56

What do the screens show for `COc1ccc(N(C)S(=O)(=O)c2cccc(C(=O)Nc3ccc4c(c3)OCCO4)c2)cc1`?
MLL AF4-AF9 inh: inactive; FGF22 binding: 43; MITF TRPM1 HTS: inactive; SMARCA2 act: inactive; esBAF inh: inactive; Wnt act: inactive

Results for COc1ccc(-c2ccc3c(c2)[C@@H]2[C@@H](CCN2S(=O)(=O)c2ccc(OC)cc2)[C@@H](CO)N3C)cc1 ?
MLL AF4-AF9 inh: inactive; FGF22 binding: inactive; esBAF inh: inactive

How did O=C(CC(=O)c1ccccn1)c1ccccc1 do in these assays?
MLL AF4-AF9 inh: inactive; FGF22 binding: inactive; MITF TRPM1 HTS: inactive; SMARCA2 act: inactive; Wnt act: 49.6
